AMA1-RON2 inh – AMA1-RON2 (P. falciparum) interaction inhibition; AlphaScreen AMA1-biotinylated RON2 peptide binding; hit rate 0.2% among 360,000; Potency, µM (series often up to 58.2 µM), inactives show at the highest dose activity change, negative = inhibition, most hits filed as inhibitors;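 note: 0% = vehicle wells and -100% = peptide control; nearly all actives have a fitted effect of over 45% in size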
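AMA1 (3D7) with his tag at 25 nM final met compounds first, then biotinylated RON2 peptide at 25 nM; detection used donor plus acceptor beads, 10 µg/mL apiece, read by AlphaScreen after 30 min at room temperature.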
HCV inh – inhibitors of hepatitis C virus infection; Huh7.5.1 HCVcc-Cre infection, luciferase reporter, 44 h; Potency, µM (titrated, usually from 41.8 µM), without a hit: top-dose activity change, negative = inhibition, actives largely listed as inhibitors; hit rate 3.4% among 340,000; AID 651820
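Cells seeded at 1,000/well and cultured 4 h, then compounds added followed by HCVcc-Cre virus (~0.5 moi). After 44 h further culture, luciferase substrate was added, plates held 15 min at room temperature, and luminescence read for 15 sec.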
Pf growth 96h – inhibits malaria parasite growth, 96 h | P. falciparum luciferase reporter growth, 96 h | Potency, µM (doses to about 28.7 µM), inactives show top-dose activity change, negative = inhibition, usual class: inhibitors | hit rate 6.9% among 320,000
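Luminescence readout: decreased luciferase signal marks inhibited growth of reporter-expressing P. falciparum in infected red cells (2% hematocrit, 0.05% parasitemia final), exposed to compound two generations (96 h, 37 C, 5% CO2).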
Pf growth 48h – inhibits P. falciparum growth in the first generation, 48 h; Potency, µM (top dose mostly 28.7 µM), without a hit: at the top dose activity change, negative = inhibition, hits mostly inhibitors; hit rate 5.9% among 310,000; P. falciparum luciferase growth in erythrocytes, 48 h
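A one-generation exposure of luciferase-tagged malaria parasites in RPMI 1640/Albumax erythrocyte culture, 37 C and 5% CO2. Inhibition is inferred from decreased luminescence after adding detection reagent.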
Active calls of the source: *; ? = inconclusive; . = not tested or not shown; [ ] = another dose, or the depositor's remark. Sampled rows, rich in hits. Any-hit rate of the full collection: about 11%. Calls come from the whole dose curve; as a rule, active = well fitted curve in the direction sought with a large enough effect; inconclusive = small, poorly fitted or top-dose-only effect, or another doubt; inactive = no such curve, though single readings can be large; an effect the other way counts as inactive or inconclusive. Unless noted, % is set by controls: 0 for no effect and ±100 for the full control effect; potency is the fitted concentration of half-maximal effect.

SMILES | AMA1-RON2 inh | HCV inh | Pf growth 96h | Pf growth 48h
Cc1c(NC(=O)c2cnc(Cl)c(Cl)c2)c(=O)n(-c2ccccc2)n1C | 10% | 6% | 4% | 16%
O=C(CCl)NC(=O)NC12CC3CC(CC(C3)C1)C2 | 7% | 1% | ? | 0%
NC(=O)c1[nH]cnc1N | 81% | -3% | 5% | 19%
CCOC(=O)c1c(-c2ccc(F)cc2)csc1NC(=O)CN1C(=O)NC2(CCCCC2C)C1=O (stereo unspecified) | 19% | ? | 9.3µM* | 10µM*
COC(=O)c1ccc(NC(=O)COc2ccc(S(=O)(=O)NC(C)(C)C)cc2)cc1 | -4% | -10% | 16% | 6%
COC(=O)[C@@]12C[C@@H](CC(=O)NCCCCc3ccccc3)C(=O)N(Cc3cccc4ccccc34)C1=CCC(C)(C)C2 | -13% | . | . | .
Cc1cc[n+](C(C)C(=O)c2ccc(-c3ccccc3)cc2)cc1 (stereo unspecified) | 2% | ? | 26% | 1.2µM*
Cc1ccc(CNC(=O)COC(=O)c2cccc(S(=O)(=O)N3CCCCC3)c2)cc1 | 6% | 9% | 4% | 7%
CC(C)(C)NC(=S)N1CCC(C(=O)c2ccc(F)cc2)CC1 | 6% | 5% | ? | ?
COc1ccc2nc(C)cc(SCC(=O)N/N=C/c3ccc(O)c(O)c3)c2c1 | -6% | ? | 47% | -17%
O=C(N/N=C/c1sc(=O)n(Cc2ccc(Br)cc2)c1Cl)c1ccco1 | 0% | ? | 2.6µM* | 3.7µM*
COc1ccc(C(=O)C2CCCN(C(=O)c3csc(C(C)=O)c3)C2)c(C)c1 (stereo unspecified) | -12% | -5% | 0% | -6%
CCOc1ccccc1NC(=O)CSc1nnc(CNC(=O)c2c(F)cccc2Cl)o1 | 13% | ? | 27% | 17%
COc1ccc(C(C)=O)cc1COC(=O)c1cccnc1Cl | -3% | 11µM* | 38% | 20%
O=C(NC1CC1)c1ccc(CS(=O)c2ccc(Br)cc2)o1 (stereo unspecified) | -7% | 7% | 10µM* | 16%
CCOC(=O)c1c(-c2cccs2)csc1NC(=O)CSc1ncn[nH]1 | 13% | ? | 48% | -11%
COc1ccc(NC(=S)Nc2cccc(C(C)=O)c2)cc1OC | 7% | 1% | 12µM* | -1%
Cc1nn2c(NCc3ccccn3)cc(C(C)(C)C)nc2c1-c1ccccc1 | 64% | 2.5µM* | 2.9µM* | 4.7µM*
CCOP(=O)(OCC)c1ccc2c(c1)C(=O)c1ccccc1CC2 | . | . | 4.1µM* | -3%
CN(C)c1ccc(C2C=C(c3ccc(Cl)cc3OC(F)F)Nc3ncnn32)cc1 (stereo unspecified) | -1% | 10µM* | 112% | ?
O=C(Nc1ccccc1)C1=C[C@@H](c2ccccc2)C[C@@H](OCc2ccc(CO)cc2)O1 | 10% | -24% | 4% | 32%
CCN1C(=O)[C@@H]2[C@@H](c3ccc(-c4ccc(Cl)c(Cl)c4)cc3)N3CCC[C@@]3(C(=O)OC)[C@@H]2C1=O | -1% | 0% | . | .
CCOC(=O)c1c(N2C(=O)CC(Sc3ccccc3C(=O)O)C2=O)sc2c1CCCC2 (stereo unspecified) | -3% | 10% | -5% | -2%
CCOC(=O)c1c(C)cc(C)n2c1nc1ccccc12 | 7% | -18% | 12µM* | ?
O=C(Nc1ccc(OC(F)F)cc1)Nc1cccc(C(F)(F)F)c1 | 5% | ? | 5.2µM* | .
SMILES | AMA1-RON2 inh | HCV inh | Pf growth 96h | Pf growth 48h
COc1ccc(C(c2nnnn2Cc2ccccc2)N2CCN(C(=O)c3ccco3)CC2)cc1OC (stereo unspecified) | -3% | -1% | 3.7µM* | ?
Cc1ccc(-n2nc3c(Cl)nnc(C)c3c2C)cc1 | 7% | 0% | 0.33µM* | 0.41µM*
Cc1cccc(OCC(=O)N/N=C/CC(C)c2ccccc2)c1C (stereo unspecified) | 25% | 22% | -4% | 10%
COc1ccc(-n2nc3c(N4CCC(C(=O)NCCc5ccccc5C)CC4)nnc(C)c3c2C)cc1 | -2% | ? | -1% | -11%
Cc1ccc(NC(=O)CC(C)S(=O)(=O)c2ccc3c(c2)NC(=O)CO3)cc1C (stereo unspecified) | 0% | 8% | 12µM* | ?
O=C(CSc1ccc2c(c1)OCCO2)NC(=O)Cc1ccccc1 | -10%[11.6 µM] | 5% | -13% | -1%
O=C(N/N=C/c1sc(N2CCOCC2)nc1-c1ccccc1)c1cccc(S(=O)(=O)N2CCOCC2)c1 | 25% | ? | 2.1µM* | 1.9µM*
CCOc1ccccc1C(=O)Nc1nccs1 | 0% | 5.6µM* | 6.6µM* | 10%
